Results filed as inconclusive are left out. Activity calls are given as the source filed them. Unless noted, the call rests on the fitted dose curve.
Key:
[1] = molecular target: Estrogen receptor (Homo sapiens) (UniProt P03372); experiment: qHTS assay for small molecule antagonists of estrogen receptor alpha signaling (AID 588513; active means well fitted curve in the direction sought with a large enough effect in the signal ratio, with a control signal flat, not every such curve was filed as active; the % refers to the signal ratio; further: on the % scale 0 is the no-effect control and ±100 the full control effect)
Summary of the method: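 Antagonist mode: inhibition of 0.5 nM 17-beta-estradiol-driven beta-lactamase reporter in HEK 293 ER-alpha-UAS-bla cells, 18 h at 37C, CCF4 readout after 2 h at RT. Normalised to estradiol and DMSO; titration fitted to Hill.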

[2] = molecular target: Estrogen receptor (Homo sapiens) (UniProt P03372); experiment: qHTS assay for small molecule agonists of estrogen receptor alpha signaling (AID 588514);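 further: 0% = vehicle only and 100% = reference agonist; nearly all actives have a fitted effect of over 70% in size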
Summary of the method: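 Read-out: CCF4 fluorescence from a beta-lactamase reporter in ER-alpha-UAS-bla HEK 293 cells after 18 hrs of compound exposure at 37 C. Normalized to 20 nM 17-beta-estradiol (100%) and DMSO (0%).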

[3] = qHTS assay for small molecule antagonists of peroxisome proliferator-activated receptor delta signaling (AID 588535); conditions: HEK293T PPARd-UAS-bla, beta-lactamase FRET ratio, 18 h; 460 nm channel;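 further: cells co-treated with a PPAR-delta agonist as stimulator during compound exposure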
Summary of the method: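 Beta-lactamase reporter read-out (405 nm excitation, 460/530 nm emission) after CCF4 loading for 2 hrs at RT. HEK293T PPAR-delta-UAS-bla cells, 2% charcoal/dextran FBS, compounds for 18 hrs at 37 C. Hill fit gave IC50 and efficacy.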

[4] = molecular target: Vitamin D3 receptor (Homo sapiens) (UniProt P11473); experiment: qHTS assay for small molecule antagonists of vitamin D receptor signaling (AID 588541);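 further: receptor activated by calcitriol during compound treatment; series mostly up to about 77 µM; on the % scale 0 is the no-effect control and ±100 the full control effect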
Summary of the method: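 VDR-UAS-bla HEK293T cells in 2% charcoal-stripped FBS were stimulated with 1-alpha,25-dihydroxyvitamin D3 (3 nM final) plus compound for 16 h at 37 C. The beta-lactamase CCF4 readout was normalized to 50 nM agonist and DMSO, and Hill fits gave IC50.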

[5] = molecular target: Vitamin D3 receptor (Homo sapiens) (UniProt P11473); experiment: qHTS assay for small molecule agonists of vitamin D receptor signaling (AID 588543);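 further: 0% = DMSO basal and 100% = reference agonist control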
Summary of the method: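 Agonist-mode beta-lactamase reporter: HEK293T VDR-UAS-bla cells in charcoal-stripped 2% FBS, compound series 16 h 37 C, CCF4 2 h RT. EC50 from Hill fit, scaled against DMSO and 50 nM calcitriol control.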

[6] = qHTS assay for small molecule agonists of retinoid X receptor alpha signaling (AID 588544); conditions: HEK293T RXRa-UAS-bla, beta-lactamase reporter, 18 h; 530 nm emission; further: potency means the concentration at half of the fitted maximal effect;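 on activation: 0% = DMSO basal wells and 100% = reference agonist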
[7] = molecular target: Retinoic acid receptor RXR-alpha (Homo sapiens) (UniProt P19793); experiment: as above
[8] = molecular target: Thyroid hormone receptor beta (Homo sapiens) (UniProt P10828); experiment: qHTS assay for small molecule agonists of thyroid hormone receptor beta signaling (AID 588545);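 further: 0% = DMSO only and 100% = 10 nM T3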
Summary of the method: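 TR-UAS-bla-GripTite HEK 293 cells in medium with 2% charcoal/dextran FBS, 0.1 mM NEAA and 1 mM sodium pyruvate were treated with titrated compounds for 18 hrs at 37 C. Beta-lactamase reporter was read with CCF4 dye (ex 405, em 460/530 nm); EC50 from Hill fits.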

[9] = qHTS assay for small molecule antagonists of retinoid X receptor alpha signaling (AID 588546; active means well fitted inhibition curve with a large enough effect in the signal ratio, with a control signal flat, not every such curve was filed as active; the % refers to the signal ratio;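 further: cells stimulated with 9-cis-retinoic acid as agonist; on the % scale 0 is the no-effect control and ±100 the full control effect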); conditions: HEK293T RXRa-UAS-bla, beta-lactamase ratio, antagonist mode; measured here: W530 green channel, cytotoxicity proxy
Summary of the method: (§1)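 Beta-lactamase reporter inhibition, read as CCF4 fluorescence ratio (ex 405, em 460/530 nm) after 2 h at RT. HEK293T UAS-bla cells, 2500/well, were stimulated with 9-cis-RA at 500 or 100 nM final alongside test compound for 18 h at 37 C.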

[10] = molecular target: Retinoic acid receptor RXR-alpha (Homo sapiens) (UniProt P19793); experiment: as above; conditions: HEK293T RXRa-UAS-bla, beta-lactamase ratio, antagonist mode
Summary of the method: as §1

[11] = molecular target: Thyroid hormone receptor beta (Homo sapiens) (UniProt P10828); experiment: qHTS assay for small molecule antagonists of thyroid hormone receptor beta signaling (AID 588547; active means well fitted inhibition curve with a large enough effect in the signal ratio, with a control signal flat, not every such curve was filed as active; the % refers to the signal ratio;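 further: cells stimulated with 0.4 nM T3 agonist during compound exposure; series mostly up to about 77 µM; on the % scale 0 is the no-effect control and ±100 the full control effect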); conditions: TR-UAS-bla HEK293, beta-lactamase ratio, antagonist mode, 18 h
Summary of the method: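 TR-UAS-bla GripTite HEK293 cells in 2% charcoal/dextran FBS medium; compounds 0.59 nM to 92 uM with T3 at 0.4nM final, 18 h at 37 C. Beta-lactamase read by CCF4 fluorescence (460/530 nm); Hill fits gave IC50 and efficacy.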

[12] = qHTS assay for small molecule activators of the p53 signaling pathway (AID 651743; active means well fitted activation curve with a large enough effect in the signal ratio, not every such curve was filed as active; the % refers to the signal ratio; further: series mostly up to about 92 µM; % of control where 0% means no effect); conditions: HCT-116 p53RE-bla, beta-lactamase FRET ratio, 16 h; activation: stronger effect = higher value
Summary of the method: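 Reporter: beta-lactamase driven by p53 response elements, stably integrated in HCT-116 cells. Cells seeded at 4,000/well, 5 h preincubation, compound (DMSO) 16 h at 37 C; B/G FRET substrate 2 h RT; fluorescence intensity read.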

[13] = qHTS assay for environmental chemicals that activate the Aryl hydrocarbon Receptor (AhR) signaling pathway (AID 651777; active means well fitted curve in the direction sought with a large enough effect; an effect the other way counts as inactive or inconclusive; further: % of control where 0% means no effect; nearly all actives have a fitted effect of over 15% in size); conditions: 1A2-DRE human hepatoma cells, luciferase, 24 h; activation: stronger effect = higher value
Summary of the method: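 Measured luciferase activity, read 30 min after One-Glo addition at room temperature, from human hepatoma cells bearing a dioxin response element–CYP1A2 promoter reporter and exposed to compound for 24 hr at 37 C.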

[14] = qHTS assay for small molecule agonists of the antioxidant response element (ARE) signaling pathway measured by Nrf2-dependant transcriptional activity (AID 720636; active means well fitted curve in the direction sought with a large enough effect in the repeat runs; an effect the other way counts as inactive or inconclusive;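 further: HepG2 cells with an ARE-driven luciferase reporter; % of control where 0% means no effect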)
Summary of the method: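 In HepG2 cells engineered with an Nrf2-responsive luciferase gene, ARE induction was quantified as luminescence after 16 hr compound treatment at 37 C.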

[15] = qHTS assay for small molecule agonists of the antioxidant response element (ARE) signaling pathway measured by Nrf2-dependant transcriptional activity - cell viability counter screen (AID 720653; active means well fitted curve in the direction sought with a large enough effect in the repeat runs; an effect the other way counts as inactive or inconclusive; further: on the % scale 0 is the no-effect control and ±100 the full control effect); conditions: ARE-bla HepG2 viability, CellTiter-Glo ATP luminescence, 16 h; max response: stronger effect = lower value
Summary of the method: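 ARE-bla HepG2 cells treated with compounds for 16 h at 37C; this counter screen measures viability as intracellular ATP by CellTiter-Glo luminescence after 30 min at room temperature.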

[16] = qHTS assay for cell viability of HEK293 cells (AID 743288; active means well fitted curve in the direction sought with a large enough effect; an effect the other way counts as inactive or inconclusive; further: on the % scale 0 is the no-effect control and ±100 the full control effect; nearly all actives have a fitted effect of over 50% in size); conditions: ATP luminescence (CellTiter-Glo), 18 h; max response: stronger effect = lower value
Summary of the method: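 Readout is luciferase-coupled ATP content (CellTiter-Glo luminescence, 30 min room temperature) as a measure of metabolically competent cells. Parental HEK293 cells were plated 5 h or more before compound addition, then treated 18 h at 37 C.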

[17] = qHTS assay for cell viability of the p53RE-bla HCT-116 cell line (AID 743292; active means well fitted curve in the direction sought with a large enough effect; an effect the other way counts as inactive or inconclusive; further: on the % scale 0 is the no-effect control and ±100 the full control effect; nearly all actives have a fitted effect of over 55% in size)
Summary of the method: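 Intracellular ATP of p53RE-bla HCT-116 cells measured by luciferase luminescence following 16 h compound incubation at 37 C; DMSO-only wells served as vehicle controls.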

[18] = molecular target: Nuclear receptor subfamily 1 group I member 2 (Rattus norvegicus) (UniProt Q9R1A7); experiment: qHTS assay for small molecule activators of the rat pregnane X receptor (rPXR) signaling pathway (AID 651751; call rule not given here; further: 0% is about no effect); conditions: rPXR reporter cells, luciferase (One-Glo), 24 h
[19] = qHTS assay for small molecule activators of the human pregnane X receptor (PXR) signaling pathway (AID 720659; call rule not given here; further: 0% is about no effect)
[20] = molecular target: Peroxisome proliferator-activated receptor alpha (Homo sapiens) (UniProt Q07869); experiment: qHTS assay for small molecule agonists of the peroxisome proliferator-activated receptor alpha (PPARalpha) signaling pathway (AID 651778; active means well fitted curve in the direction sought with a large enough effect; an effect the other way counts as inactive or inconclusive; further: % of control where 0% means no effect); conditions: PathHunter PPARalpha complementation, chemiluminescence, 6 h; max response: stronger effect = higher value
Summary of the method: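 Enzyme-fragment complementation assay in which ligand-bound PPARalpha translocates and forms an active enzyme that generates chemiluminescence. Cells were plated overnight, exposed to compound for 6 hr at 37 C, and then given detection reagent for 60 min at room temperature.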

Sequence of Retinoic acid receptor RXR-alpha (Homo sapiens) (P19793 whole entry, looked up): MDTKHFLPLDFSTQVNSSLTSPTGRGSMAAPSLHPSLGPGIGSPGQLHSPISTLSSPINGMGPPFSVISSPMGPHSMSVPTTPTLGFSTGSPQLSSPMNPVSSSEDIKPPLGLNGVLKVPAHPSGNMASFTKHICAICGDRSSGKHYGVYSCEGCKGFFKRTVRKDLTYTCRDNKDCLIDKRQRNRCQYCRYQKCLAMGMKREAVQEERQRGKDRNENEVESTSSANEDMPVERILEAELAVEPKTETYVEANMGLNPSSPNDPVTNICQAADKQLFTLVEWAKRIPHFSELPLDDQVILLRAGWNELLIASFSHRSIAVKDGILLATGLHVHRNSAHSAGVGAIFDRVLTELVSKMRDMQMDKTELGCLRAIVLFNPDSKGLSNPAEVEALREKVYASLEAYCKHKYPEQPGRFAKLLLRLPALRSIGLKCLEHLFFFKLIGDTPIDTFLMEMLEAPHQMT
Sequence of Peroxisome proliferator-activated receptor alpha (Homo sapiens) (Q07869 whole entry, looked up, the tested form may be a part): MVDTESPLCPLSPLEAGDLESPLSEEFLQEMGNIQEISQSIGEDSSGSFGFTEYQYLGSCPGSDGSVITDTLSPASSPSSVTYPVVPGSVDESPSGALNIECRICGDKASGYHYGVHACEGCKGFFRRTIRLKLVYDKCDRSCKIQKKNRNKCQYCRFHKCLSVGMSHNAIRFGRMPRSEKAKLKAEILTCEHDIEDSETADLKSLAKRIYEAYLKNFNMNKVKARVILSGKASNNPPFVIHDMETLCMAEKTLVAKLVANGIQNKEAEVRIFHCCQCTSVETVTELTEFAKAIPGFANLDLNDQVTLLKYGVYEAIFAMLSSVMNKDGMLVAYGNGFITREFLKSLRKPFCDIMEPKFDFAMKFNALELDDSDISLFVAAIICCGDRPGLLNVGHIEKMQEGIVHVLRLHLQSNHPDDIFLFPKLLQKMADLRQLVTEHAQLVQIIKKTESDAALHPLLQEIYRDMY
Sequence of Nuclear receptor subfamily 1 group I member 2 (Rattus norvegicus) (Q9R1A7 whole entry, looked up): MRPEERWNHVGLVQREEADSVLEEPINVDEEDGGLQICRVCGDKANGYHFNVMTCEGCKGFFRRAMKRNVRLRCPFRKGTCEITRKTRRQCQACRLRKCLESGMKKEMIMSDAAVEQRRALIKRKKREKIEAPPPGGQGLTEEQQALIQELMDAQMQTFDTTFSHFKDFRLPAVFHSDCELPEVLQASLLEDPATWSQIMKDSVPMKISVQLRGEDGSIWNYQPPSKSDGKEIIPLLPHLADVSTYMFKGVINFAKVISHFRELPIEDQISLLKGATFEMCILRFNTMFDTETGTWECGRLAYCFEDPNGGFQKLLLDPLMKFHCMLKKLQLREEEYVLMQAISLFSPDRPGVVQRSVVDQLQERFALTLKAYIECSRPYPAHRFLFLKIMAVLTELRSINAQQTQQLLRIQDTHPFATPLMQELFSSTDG
Sequence of Estrogen receptor (Homo sapiens) (P03372 whole entry, looked up): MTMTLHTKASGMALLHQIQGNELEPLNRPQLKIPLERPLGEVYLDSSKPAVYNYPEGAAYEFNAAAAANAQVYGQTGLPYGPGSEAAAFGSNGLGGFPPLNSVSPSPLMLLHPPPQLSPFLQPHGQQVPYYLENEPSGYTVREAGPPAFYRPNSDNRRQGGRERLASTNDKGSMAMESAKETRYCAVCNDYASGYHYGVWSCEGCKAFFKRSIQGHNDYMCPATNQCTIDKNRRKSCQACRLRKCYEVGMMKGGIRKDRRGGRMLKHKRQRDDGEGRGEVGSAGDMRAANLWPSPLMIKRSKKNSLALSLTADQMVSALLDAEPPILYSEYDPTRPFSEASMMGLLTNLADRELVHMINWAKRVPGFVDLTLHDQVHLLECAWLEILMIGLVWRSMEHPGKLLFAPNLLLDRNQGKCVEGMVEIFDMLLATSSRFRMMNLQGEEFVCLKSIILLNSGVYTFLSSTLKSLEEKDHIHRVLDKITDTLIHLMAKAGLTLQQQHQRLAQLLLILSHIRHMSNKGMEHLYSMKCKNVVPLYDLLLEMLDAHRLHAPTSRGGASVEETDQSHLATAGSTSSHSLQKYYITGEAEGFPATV
Sequence of Thyroid hormone receptor beta (Homo sapiens) (P10828 whole entry, looked up): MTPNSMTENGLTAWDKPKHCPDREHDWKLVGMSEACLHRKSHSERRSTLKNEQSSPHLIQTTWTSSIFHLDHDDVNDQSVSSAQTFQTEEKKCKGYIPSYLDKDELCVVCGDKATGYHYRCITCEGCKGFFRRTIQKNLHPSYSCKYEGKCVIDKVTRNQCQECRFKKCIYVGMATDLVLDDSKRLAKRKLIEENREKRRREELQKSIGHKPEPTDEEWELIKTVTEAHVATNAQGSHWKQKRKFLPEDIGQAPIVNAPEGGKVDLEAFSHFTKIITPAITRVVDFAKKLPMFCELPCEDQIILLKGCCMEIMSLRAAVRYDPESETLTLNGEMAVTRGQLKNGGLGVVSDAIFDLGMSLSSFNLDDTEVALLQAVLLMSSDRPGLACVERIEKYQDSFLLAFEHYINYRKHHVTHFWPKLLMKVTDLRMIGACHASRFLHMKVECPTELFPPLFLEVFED
Sequence of Vitamin D3 receptor (Homo sapiens) (P11473 whole entry, looked up): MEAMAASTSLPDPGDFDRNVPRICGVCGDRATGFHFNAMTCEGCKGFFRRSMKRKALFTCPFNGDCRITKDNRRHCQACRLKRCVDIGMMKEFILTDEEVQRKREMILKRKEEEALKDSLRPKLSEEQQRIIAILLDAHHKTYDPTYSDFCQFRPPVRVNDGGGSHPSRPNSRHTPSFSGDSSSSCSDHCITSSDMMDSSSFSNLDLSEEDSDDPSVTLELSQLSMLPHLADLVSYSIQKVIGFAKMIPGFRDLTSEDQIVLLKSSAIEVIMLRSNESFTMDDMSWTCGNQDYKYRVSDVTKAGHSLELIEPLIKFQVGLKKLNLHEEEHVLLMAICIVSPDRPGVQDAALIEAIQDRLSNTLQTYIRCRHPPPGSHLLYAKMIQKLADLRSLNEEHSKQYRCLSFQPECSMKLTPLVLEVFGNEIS

| Compound | Potency [1] | Potency [2] | max response [3] [%] | Potency [4] | outcome [5] | max response [6] [%] | Potency [7] | Potency [8] | max response [9] [%] | max response [10] | activity change % (negative = inhibition) [11] | activation [12] | activation [13] | Potency [14] | max response [15] | max response [16] | Potency [17] | max response [18] | outcome [19] | max response [20] |
| --- | --- | --- | --- | --- | --- | --- | --- | --- | --- | --- | --- | --- | --- | --- | --- | --- | --- | --- | --- | --- |
| CCCCCCCCCCCCCCCCCCN | inactive | inactive | 13.6 | inactive | inactive | -24 | 15.8 µM (active) | inactive | -8.83 | 4.01% (inactive) | 13% (inactive) | -1.5% (inactive) | 0.284% (inactive) | inactive | -7.69% (inactive) | 4.92% (inactive) | inactive | -2.88% (inactive) | inactive | – |
| C=C[Si](OCCOC)(OCCOC)OCCOC | inactive | inactive | 25.9 | inactive | – | -7.07 | inactive | inactive | -8.04 | 2.22% (inactive) | – | -3.03% (inactive) | 0.581% (inactive) | inactive | 15.4% (inactive) | -9.27% (inactive) | inactive | 1.26% (inactive) | inactive | -0.929% (inactive) |
| CCCCCCCCCCCCCCN | inactive | inactive | -7.23 | – | inactive | -19.1 | inactive | inactive | -5.44 | -5.01% (inactive) | – | 2.13% (inactive) | – | inactive | 4.41% (inactive) | -3.28% (inactive) | inactive | 1.71% (inactive) | inactive | -1.81% (inactive) |
| O=C(O)c1ccc(C(=O)O)c(C(=O)O)c1 | inactive | inactive | -62.8 | – | – | -17.6 | inactive | inactive | -4.49 | -0.212% (inactive) | 8.09% (inactive) | – | 0.771% (inactive) | inactive | -4.75% (inactive) | -0.128% (inactive) | inactive | 0.399% (inactive) | inactive | -1.17% (inactive) |
| CCOC(=O)CCCCCCCCC(=O)OCC | inactive | inactive | – | inactive | – | 3.8 | inactive | inactive | -7.52 | 0.487% (inactive) | – | – | 0.108% (inactive) | – | -13.4% (inactive) | -4.17% (inactive) | inactive | 2.58% (inactive) | inactive | -3.28% (inactive) |
| C[N+](C)(C)CC(O)CCl (configuration not stated) | inactive | inactive | 1.91 | inactive | inactive | -3.49 | inactive | inactive | -3.33 | 4% (inactive) | -6.17% (inactive) | 0.454% (inactive) | 0.882% (inactive) | – | 0.797% (inactive) | -11.6% (inactive) | inactive | 0.555% (inactive) | inactive | -0.685% (inactive) |
| O=C(Cl)c1cc(Cl)cc(Cl)c1 | inactive | inactive | 16 | inactive | inactive | -4.35 | inactive | inactive | 3.33 | -11.9% (inactive) | -10.7% (inactive) | -0.691% (inactive) | 2.73% (inactive) | inactive | -8.26% (inactive) | -4.86% (inactive) | inactive | 2.44% (inactive) | inactive | -3.03% (inactive) |
| CN(C)C(=O)Nc1ccccc1 | inactive | inactive | 13.2 | inactive | inactive | -10.1 | inactive | – | -0.672 | -1.05% (inactive) | -24.6% (inactive) | – | – | inactive | 1.07% (inactive) | 1.22% (inactive) | inactive | 1.09% (inactive) | inactive | -2.12% (inactive) |
| CCCCCCCCCCCCCCO | inactive | inactive | – | inactive | inactive | -4.48 | inactive | inactive | -1.57 | 6.98% (inactive) | 8.79% (inactive) | -1.8% (inactive) | 0.688% (inactive) | inactive | 4.22% (inactive) | -0.0211% (inactive) | inactive | 0.238% (inactive) | inactive | 6.84% (inactive) |
| CC1(C)C(=O)N(Cl)C(=O)N1Cl | inactive | inactive | – | inactive | inactive | -24.2 | inactive | inactive | 1.31 | -12.2% (inactive) | -0.904% (inactive) | – | 0.743% (inactive) | inactive | -14.6% (inactive) | -4.37% (inactive) | inactive | -0.522% (inactive) | inactive | -0.353% (inactive) |
| OCCC(F)(F)C(F)(F)C(F)(F)C(F)(F)C(F)(F)C(F)(F)C(F)(F)C(F)(F)F | inactive | – | -9.21 | inactive | inactive | -23.4 | inactive | inactive | -18.9 | -9.11% (inactive) | – | 2.93% (inactive) | 0.162% (inactive) | inactive | -8.07% (inactive) | -9.6% (inactive) | inactive | -1.29% (inactive) | – | 0.874% (inactive) |
| Nc1nc(N)nc(-c2ccccc2)n1 | inactive | inactive | 20.7 | – | – | -9.5 | inactive | inactive | -13.3 | -4.65% (inactive) | 13.3% (inactive) | – | 5.62% (inactive) | – | -8.33% (inactive) | -4.29% (inactive) | inactive | 2.49% (inactive) | inactive | 0.149% (inactive) |

From PubChem BioAssay (NCATS)
